Compounds without any hit were thinned out: in the full panel of roughly 83,000, 20% have a hit.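 Cells were grown in 96-well plates and exposed to the test compound at a single concentration for 48 hours; results are reported as percent growth, with values below 10 considered active.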 Calls of active or inactive are those of the source.
Legend:
Assay in all cases: NCI-60 one-dose screen, 48 h (100 = growth as untreated, 0 = no growth, -100 = all killed)
DU-145 prostate = settings: 10 µM unless noted
K-562 leukemia = settings: 10 µM unless noted
MALME-3M melanoma = settings: 10 µM unless noted
MDA-MB-231 breast = settings: 10 µM unless noted
RXF 393 renal = settings: 10 µM unless noted
SF-268 CNS = settings: 10 µM unless noted
SF-295 CNS = settings: 10 µM unless noted
SF-539 CNS = settings: 10 µM unless noted
UACC-257 melanoma = settings: 10 µM
M14 melanoma = settings: 10 µM unless noted
HCT-15 colon = settings: 10 µM unless noted
HT29 colon = settings: 10 µM unless noted
SNB-75 CNS = settings: 10 µM unless noted
SNB-19 CNS = settings: 10 µM unless noted
U251 CNS = settings: 10 µM unless noted
PC-3 prostate = settings: 10 µM unless noted
SK-MEL-5 melanoma = settings: 10 µM unless noted
UACC-62 melanoma = settings: 10 µM unless noted
LOX IMVI melanoma = settings: 10 µM unless noted
SK-MEL-28 melanoma = settings: 10 µM unless noted

Measured: growth

O=C1c2c(O)cc(O)cc2O[C@@H](c2ccc(O)cc2)[C@@H]1c1c(O)cc(O)c2c(=O)cc(-c3ccc(O)c(O)c3)oc12
inactive: DU-145 prostate 106% | K-562 leukemia 111% | MALME-3M melanoma 90.7% | MDA-MB-231 breast 111% | RXF 393 renal 112% | SF-268 CNS 101% | SF-295 CNS 108% | SF-539 CNS 95.8% | UACC-257 melanoma 108% | M14 melanoma 94.8% | HCT-15 colon 101% | HT29 colon 101% | SNB-75 CNS 82.6% | SNB-19 CNS 112% | U251 CNS 110% | PC-3 prostate 96.1% | SK-MEL-5 melanoma 99.6% | UACC-62 melanoma 89.5% | LOX IMVI melanoma 88.9% | SK-MEL-28 melanoma 99.1%

C[C@@H]1C[C@H]2C(=O)OCC(NC(=O)[C@H](Cc3cc(F)cc(F)c3)NC(=O)Nc3ccc(Cl)cc3F)C(=O)N3CCC[C@H]3C(=O)N3CCCC[C@H]3C(=O)N[C@@H](C)C(=O)N2C1 (stereo not given in full)
inactive: DU-145 prostate 24.7% | K-562 leukemia 19.3% | MALME-3M melanoma 35.9% | MDA-MB-231 breast 27.3% | SF-268 CNS 29.8% | SF-539 CNS 32.1% | UACC-257 melanoma 17.2% | M14 melanoma 19% | HCT-15 colon 11.1% | HT29 colon 15.6% | SNB-75 CNS 46.8% | SNB-19 CNS 24.4% | U251 CNS 28.8% | PC-3 prostate 17.3% | UACC-62 melanoma 26.7% | SK-MEL-28 melanoma 39.7%
active: RXF 393 renal -12.6% | SF-295 CNS 8.11% | SK-MEL-5 melanoma -12.3% | LOX IMVI melanoma 4.29%

CCOC(=O)c1c(NC(=O)c2ccc(F)cc2F)sc2c1CCC(=O)C2
inactive: DU-145 prostate 94.9% | K-562 leukemia 86.7% | MALME-3M melanoma 118% | MDA-MB-231 breast 97.2% | RXF 393 renal 117% | SF-268 CNS 91.9% | SF-295 CNS 95.1% | SF-539 CNS 79.3% | UACC-257 melanoma 102% | M14 melanoma 111% | HCT-15 colon 80.6% | HT29 colon 103% | SNB-75 CNS 94.3% | SNB-19 CNS 67.2% | U251 CNS 53.5% | PC-3 prostate 93.7% | SK-MEL-5 melanoma 98.5% | UACC-62 melanoma 83.4% | LOX IMVI melanoma 80.7% | SK-MEL-28 melanoma 112%

CCCCCCNC(=O)Oc1ccc(/C(=C(/C)c2ccc(Cl)cc2)c2ccc(OCCN3CCCC3)cc2)cc1
inactive: DU-145 prostate 69.2% | MDA-MB-231 breast 30.6% | SF-268 CNS 61.9% | SNB-75 CNS 67.2% | SNB-19 CNS 45% | U251 CNS 29.6% | PC-3 prostate 37.5% | SK-MEL-5 melanoma 14.9% | UACC-62 melanoma 20.8%
active: K-562 leukemia 6.52% | MALME-3M melanoma -70.8% | RXF 393 renal 9.25% | SF-295 CNS -32.7% | SF-539 CNS -24.4% | UACC-257 melanoma -16.5% | M14 melanoma -54.3% | HCT-15 colon 0.291% | HT29 colon -17.7% | LOX IMVI melanoma -98.6% | SK-MEL-28 melanoma -49.4%

O=C(COc1ccc(C2SCC(=O)N2c2ccccc2)cc1)c1ccccc1 (stereo not given)
inactive: DU-145 prostate 102% | K-562 leukemia 88.9% | MALME-3M melanoma 100% | MDA-MB-231 breast 81.6% | RXF 393 renal 91.2% | SF-268 CNS 93.4% | SF-295 CNS 96.9% | SF-539 CNS 101% | UACC-257 melanoma 102% | M14 melanoma 102% | HCT-15 colon 97.2% | HT29 colon 105% | SNB-75 CNS 87.5% | SNB-19 CNS 99.4% | U251 CNS 95.8% | PC-3 prostate 80.5% | SK-MEL-5 melanoma 94.4% | UACC-62 melanoma 68.6% | LOX IMVI melanoma 93.3% | SK-MEL-28 melanoma 105%

CN1C(=O)/C(=C/C=C/c2ccco2)SC1=S
active: RXF 393 renal -20.9%
inactive: DU-145 prostate 101% | K-562 leukemia 77.7% | MALME-3M melanoma 36% | MDA-MB-231 breast 86.8% | SF-268 CNS 91.2% | SF-295 CNS 101% | SF-539 CNS 84.7% | UACC-257 melanoma 88.1% | M14 melanoma 45% | HCT-15 colon 63.5% | HT29 colon 90.9% | SNB-75 CNS 92.6% | SNB-19 CNS 88.5% | U251 CNS 66.8% | PC-3 prostate 80% | SK-MEL-5 melanoma 40% | UACC-62 melanoma 77.2% | LOX IMVI melanoma 75.5% | SK-MEL-28 melanoma 83.9%

CCOC(=O)C1=C(C)N=C2Sc3ccccc3N2C1c1ccccc1 (stereo not given)
active: HT29 colon -72.7%
inactive: DU-145 prostate 98.2% | K-562 leukemia 72.8% | MALME-3M melanoma 102% | MDA-MB-231 breast 83.2% | RXF 393 renal 109% | SF-268 CNS 101% | SF-295 CNS 98.3% | SF-539 CNS 90.3% | UACC-257 melanoma 92.6% | M14 melanoma 89.5% | HCT-15 colon 77.8% | SNB-75 CNS 87.1% | SNB-19 CNS 95.5% | U251 CNS 103% | PC-3 prostate 78.2% | SK-MEL-5 melanoma 85.8% | UACC-62 melanoma 65.8% | LOX IMVI melanoma 84.3% | SK-MEL-28 melanoma 109%

CN(C)CCn1c2ccc(N)cc2c2nc3ccccc3nc21
active: LOX IMVI melanoma 9.95%
inactive: DU-145 prostate 25.3% | K-562 leukemia 13.7% | MALME-3M melanoma 44.1% | MDA-MB-231 breast 32.7% | RXF 393 renal 35.4% | SF-268 CNS 43.4% | SF-295 CNS 32.3% | SF-539 CNS 21.3% | UACC-257 melanoma 38.4% | M14 melanoma 35.9% | HCT-15 colon 21.1% | HT29 colon 21.3% | SNB-75 CNS 54.2% | SNB-19 CNS 32.1% | U251 CNS 33.4% | PC-3 prostate 38.6% | SK-MEL-5 melanoma 27% | UACC-62 melanoma 35.2% | SK-MEL-28 melanoma 54.5%

CCOC(=O)c1c(Nc2ccccc2)nn2c(-c3ccc(Br)cc3)ccnc12
inactive: DU-145 prostate 77.8% | K-562 leukemia 78.9% | MALME-3M melanoma 75% | MDA-MB-231 breast 70.4% | SF-268 CNS 68.7% | SF-295 CNS 77.2% | SF-539 CNS 63.8% | UACC-257 melanoma 103% | M14 melanoma 88.6% | HCT-15 colon 66.4% | HT29 colon 76.7% | SNB-75 CNS 65.2% | SNB-19 CNS 56.8% | U251 CNS 66.3% | PC-3 prostate 80.9% | SK-MEL-5 melanoma 81.2% | UACC-62 melanoma 79.3% | LOX IMVI melanoma 56.4% | SK-MEL-28 melanoma 78.3%
active: RXF 393 renal -12.3%

Nc1n[nH]c2cccc(C#Cc3cccc(NC(=O)c4cccc(OC(F)(F)F)c4)c3)c12
inactive: DU-145 prostate 71.4% | MDA-MB-231 breast 17.7% | RXF 393 renal 24.2% | SF-268 CNS 50.9% | SF-295 CNS 73.8% | UACC-257 melanoma 63.1% | M14 melanoma 31% | HCT-15 colon 41.3% | HT29 colon 36.1% | SNB-75 CNS 47.7% | SNB-19 CNS 81.3% | U251 CNS 59.3% | PC-3 prostate 68.3% | SK-MEL-5 melanoma 80.9% | UACC-62 melanoma 30.1% | LOX IMVI melanoma 16.9% | SK-MEL-28 melanoma 30.3%
active: K-562 leukemia 7.22% | MALME-3M melanoma 2.17% | SF-539 CNS 6.63%

Nc1nc(-c2cccc([N+](=O)[O-])c2)c(N=Nc2ccccc2[N+](=O)[O-])s1
active: MDA-MB-231 breast -54.1% | RXF 393 renal -67.7% | SF-539 CNS -73.3% | SNB-75 CNS -14.7% | U251 CNS -79.5% | LOX IMVI melanoma 6.53%
inactive: DU-145 prostate 37.4% | K-562 leukemia 50.8% | MALME-3M melanoma 53.9% | SF-268 CNS 19.6% | SF-295 CNS 26.6% | UACC-257 melanoma 103% | M14 melanoma 50.7% | HCT-15 colon 43.8% | HT29 colon 80.2% | SNB-19 CNS 12.4% | PC-3 prostate 46.4% | SK-MEL-5 melanoma 47% | UACC-62 melanoma 66.1% | SK-MEL-28 melanoma 88.4%

CSc1nccc(-c2c(-c3ccc(F)c(OCc4ccc(F)cc4)c3)nc3sccn23)n1
inactive: DU-145 prostate 88.5% | K-562 leukemia 59.7% | MALME-3M melanoma 104% | MDA-MB-231 breast 65.8% | RXF 393 renal 84% | SF-268 CNS 83.9% | SF-295 CNS 80.3% | SF-539 CNS 73.3% | UACC-257 melanoma 64.4% | M14 melanoma 89% | HCT-15 colon 64.6% | HT29 colon 67.8% | SNB-75 CNS 113% | SNB-19 CNS 72.6% | U251 CNS 60.2% | PC-3 prostate 55.2% | SK-MEL-5 melanoma 19.2% | UACC-62 melanoma 38% | LOX IMVI melanoma 74% | SK-MEL-28 melanoma 87.5%

CN(c1ccc(Cl)cc1)S(=O)(=O)c1ccc(-c2cnc(C3CC3)o2)cc1
inactive: DU-145 prostate 15.9% | K-562 leukemia 10.4% | MALME-3M melanoma 77.8% | MDA-MB-231 breast 22.3% | RXF 393 renal 46.5% | SF-268 CNS 40.2% | SF-295 CNS 18% | SF-539 CNS 10.4% | UACC-257 melanoma 66.1% | M14 melanoma 24.9% | HCT-15 colon 15.6% | HT29 colon 15% | SNB-75 CNS 43% | SNB-19 CNS 44.4% | U251 CNS 32.3% | PC-3 prostate 22.3% | SK-MEL-5 melanoma 10.2% | UACC-62 melanoma 37.3% | LOX IMVI melanoma 12.9% | SK-MEL-28 melanoma 65.2%

Cc1nn(-c2ccc(Br)cc2)c2nc(CCl)[nH]c(=O)c12
inactive: DU-145 prostate 110% | K-562 leukemia 75.6% | MALME-3M melanoma 106% | MDA-MB-231 breast 94.1% | RXF 393 renal 119% | SF-268 CNS 99.4% | SF-295 CNS 100% | SF-539 CNS 77% | UACC-257 melanoma 101% | M14 melanoma 101% | HCT-15 colon 103% | HT29 colon 104% | SNB-75 CNS 99.7% | SNB-19 CNS 97.1% | U251 CNS 98.5% | PC-3 prostate 96.4% | SK-MEL-5 melanoma 102% | UACC-62 melanoma 95.1% | SK-MEL-28 melanoma 103%
active: LOX IMVI melanoma -9.8%

COc1cc(C(=O)C[n+]2ccc3ccccc3c2)cc(OC)c1OC
inactive: DU-145 prostate 105% | K-562 leukemia 91.7% | MALME-3M melanoma 91.5% | MDA-MB-231 breast 93.3% | RXF 393 renal 101% | SF-268 CNS 100% | SF-295 CNS 100% | SF-539 CNS 100% | UACC-257 melanoma 103% | M14 melanoma 98.1% | HCT-15 colon 98% | HT29 colon 95.2% | SNB-75 CNS 90% | SNB-19 CNS 93.5% | U251 CNS 98.3% | PC-3 prostate 88.8% | SK-MEL-5 melanoma 99.8% | UACC-62 melanoma 91.4% | LOX IMVI melanoma 97.4% | SK-MEL-28 melanoma 106%

— PubChem BioAssay (NCI)
